Compound activity deposited in PubChem by National Center for Advancing Translational Sciences (NCATS).
The list is not random: actives were taken first. Their share in the collection is about 3.5%.
TRb-SRC2 inh: qHTS for Inhibitors of the Interaction of Thyroid Hormone Receptor and Steroid Receptor Coregulator 2 | Potency, µM (titrated, usually from 106 µM), without a hit: at the highest dose activity change, negative = inhibition, usual class: inhibitors | AID 1469, 2008 | Thyroid hormone receptor beta (Homo sapiens), P10828 | TRbeta-SRC2 peptide binding, fluorescence polarization; receptor liganded with 1 µM T3 | actives 0.065% (n = 280,000);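 note: plate controls were bound peptide for no effect and peptide without receptor for full effect; nearly all actives have a fitted effect of over 50% in size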
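Human TRb LBD (0.6 uM) plus Texas Red-labeled SRC2 peptide (20 nM), 1uM T3, 5% DMSO, 5 hr at ambient temperature. Decreased polarization (555/632 nm) flags inhibition; data normalized to free and bound peptide controls.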
KDM4E inh: qHTS Assay for Inhibitors of Human Jumonji Domain Containing 2E (JMJD2E); Lysine-specific demethylase 4E (Homo sapiens), B2RXH2; JMJD2E catalytic domain, FDH-coupled NADH fluorescence (FDH is formaldehyde dehydrogenase); Potency, µM (doses to about 57.1 µM), without a hit: top-dose activity change, negative = inhibition, most hits filed as inhibitors; actives 1.6% (n = 230,000); active = well fitted inhibition curve with a large enough effect, not every such curve was filed as active; inconclusive = small, poorly fitted or top-dose-only effect, or another doubt; inactive = no such curve, though single readings can be large or run the other way;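 note: 0% = wells with enzyme and -100% = buffer wells without enzyme; nearly all actives have a fitted effect of over 50% in size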
Target sequence (B2RXH2 1-337 limits assumed): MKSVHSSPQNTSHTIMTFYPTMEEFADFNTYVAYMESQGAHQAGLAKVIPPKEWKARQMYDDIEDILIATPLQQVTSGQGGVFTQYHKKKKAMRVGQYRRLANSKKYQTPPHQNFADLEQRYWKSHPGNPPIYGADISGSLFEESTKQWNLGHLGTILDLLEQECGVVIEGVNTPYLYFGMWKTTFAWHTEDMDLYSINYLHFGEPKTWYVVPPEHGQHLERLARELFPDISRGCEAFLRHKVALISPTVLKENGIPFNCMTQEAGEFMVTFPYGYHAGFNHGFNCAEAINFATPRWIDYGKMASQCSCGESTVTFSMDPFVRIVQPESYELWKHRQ
Tau fibril ThT: qHTS for Inhibitors of Tau Fibril Formation, Thioflavin T Binding. Microtubule-associated protein tau (Homo sapiens), P10636. recombinant tau K18 P301L, heparin-induced fibrillization, ThT fluorescence. Potency, µM (doses to about 57.4 µM), for the others: top-dose activity, negative = inhibition, usual class: inhibitors. actives 2.1% (n = 270,000). AID 1460, 2008; note: nearly all actives have a fitted effect of over 55% in size
Target sequence (P10636 561-689 P618L limits assumed): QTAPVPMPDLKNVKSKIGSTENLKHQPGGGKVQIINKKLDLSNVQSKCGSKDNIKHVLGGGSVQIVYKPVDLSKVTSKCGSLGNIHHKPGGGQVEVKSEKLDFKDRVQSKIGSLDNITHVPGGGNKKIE
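Recombinant human tau K18 fragment […] carrying P301L, 15 uM unlabeled plus 0.24 uM Alexa 594-labeled, was fibrillized with 20 uM heparin in 100 mM sodium acetate pH 7 for 6 hr at 37 C; 30 uM ThT fluorescence read after 1 hr.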
TexasRed fluor: Total Fluorescence Counterscreen for Inhibitors of the Interaction of Thyroid Hormone Receptor and Steroid Receptor Coregulator 2; TRb/SRC2 Texas Red total fluorescence interference; Potency, µM (doses to about 106 µM), for the others: at the top dose fluorescence change, negative = quenching; actives 0.29% (n = 280,000); AID 1479, 2009; active = well fitted curve in either direction with a large enough effect; inconclusive = small, poorly fitted or top-dose-only effect
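Human TRβ ligand-binding domain (0.6 uM) and Texas Red SRC2 peptide (20 nM) in Tris buffer with 1 uM T3 and 5% DMSO were incubated with pinned compound for 5 hr at ambient temperature. Total fluorescence was computed as S + 2P (555/632 nm).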
Tau fluor cs: Counterscreen qHTS for Inhibitors of Tau Fibril Formation, Fluorescence Polarization | tau K18 P301L Alexa594 fluorescence, heparin fibrillization | Potency, µM (top dose mostly 57.7 µM), inactives show at the top dose activity change, negative = decrease | actives 0.93% (n = 280,000) | AID 1463, 2008; note: nearly all actives have a fitted effect of over 55% in size
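Human tau K18 P301L (15 uM unlabeled, 0.24 uM Alexa 594-labeled) in 100 mM sodium acetate pH 7 with 20 uM heparin, 6 hr at 37 C. ThT 30 uM added, 1 hr ambient; Alexa 594 FP and total fluorescence read at 555/632 nm.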
Tau FP inhib: qHTS for Inhibitors of Tau Fibril Formation, Fluorescence Polarization. K18 P301L tau heparin fibrillization, Alexa594 FP, 6 h. Potency, µM (top dose mostly 57.7 µM), for inactives: at the highest dose activity, negative = inhibition, usual class: inhibitors. actives 0.39% (n = 280,000). AID 1468, 2008; note: nearly all actives have a fitted effect of over 55% in size
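FP of Alexa 594-tau after heparin (20 uM) induction. Substrate: human K18 P301L, 15 uM unlabeled, 0.24 uM labeled. Buffer 100 mM sodium acetate pH 7. 6 hr, 37 C.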
Numbers without * were called inactive; ? = inconclusive; . = not tested or not shown; ! = not active in a repeat; [ ] = dose if it differs, or a comment. Unless noted, calls come from the whole dose curve; as a rule, active = well fitted curve in the direction sought with a large enough effect; inconclusive = small, poorly fitted or top-dose-only effect, or another doubt; inactive = no such curve, though single readings can be large; an effect the other way counts as inactive or inconclusive. Unless noted, % is set by controls: 0 for no effect and ±100 for the full control effect; potency is the fitted concentration of half-maximal effect.

SMILES | TRb-SRC2 inh | KDM4E inh | Tau fibril ThT | TexasRed fluor | Tau fluor cs | Tau FP inhib
COP(=O)(CC(=O)O)c1ccccc1 (configuration not stated) | -8% | 6% | -4% | 2% | -6% | -15%
CCCN1CCCC2Cc3[nH]ncc3CC21 (configuration not stated) | 1% | -2% | -4% | 35µM*![quencher] | -2% | 6%
Cc1ccccc1-n1c(O)c(/C=N/Nc2nc3c(c(=O)n(C)c(=O)n3C)n2C)c(=O)[nH]c1=S | 1%[53 µM] | ? | ? | 0%[53 µM] | -14% | ?
COc1ccc2c(c[n+](C)c3c4cc5c(cc4ccc23)OCO5)c1OC | ? | -21% | 13µM* | -18% | 16µM*[quencher] | ?
O=C(CNC(=O)c1ccc(Br)cc1)NCC(=O)OCC(=O)c1ccc([N+](=O)[O-])cc1 | -5% | 7% | 28µM* | -2% | -25% | ?
COc1cc(-c2nc3ccc(Cl)cn3c2Nc2ccc3c(c2)OCCO3)ccc1O | -6% | . | ? | -3% | 10µM*[quencher] | 13%
O=C1NC(=O)C(=Cc2ccc(OCCOc3ccc([N+](=O)[O-])cc3)cc2)C(=O)N1 | -14% | 28µM* | ? | -1% | -17% | -16%
Cc1ccc(/C=C2\C(=O)NC(=O)N(CCc3ccc(F)cc3)C2=O)s1 | 7% | 5% | ? | -4% | -19% | -10%
CN(C)c1ccc(/C=C/[N+](=O)[O-])cc1 | 2% | -2% | 10µM* | -1% | ? | -1%
c1cncc(C2CCCCN2)c1 (configuration not stated) | -2% | 7% | -5% | 0% | 0% | -2%
N#CC(O)c1ccccc1 (configuration not stated) | 4% | . | . | -1% | . | .
CN1C(=O)C(=Cc2ccccc2OCc2ccc(Cl)cc2)C(=O)N(C)C1=O | -4% | 20µM* | ? | -2% | -7% | -1%
CCCN1CCC[C@@H]2Cc3cn[nH]c3C[C@H]21 | -2% | . | -4% | 2% | -4% | -2%
Cc1ccc(CN2CCN(Cc3ccccc3)CC2)cc1 | 5% | 6% | -6% | -2% | -8% | -4%
CC(=O)N1N=C2C3CCN(CC3)C2C1c1cccc2ccccc12 (configuration not stated) | 2% | 0% | -6% | -2% | -14% | -8%
COc1cc(N2CCOCC2)ccc1C=C1C(=O)NC(=O)NC1=O | -21%[53 µM] | -5% | -1% | 32µM*[quencher] | -1% | 9%
COc1cc(/C=C2\C(=O)NC(=O)N(c3ccccc3)C2=O)c([N+](=O)[O-])cc1OC | -3% | 65% | ? | -3% | 16% | -14%
C=CCN1C(=O)/C(=C/c2cc(C)n(-c3cccnc3)c2C)C(=O)NC1=S | -2% | -2% | 22µM* | -1% | -19% | ?
O=C1NC(=O)c2c1c1c3ccccc3n3c1c1c2c2ccccc2n1C1CCC3O1 | 4% | . | . | -3% | . | .
COC(=O)C1CN(C#N)N(c2ccc(Cl)cc2)C12c1ccccc1-c1ccccc12 (configuration not stated) | -2% | 1% | 10µM* | -1% | -27% | ?
CCC(CO)NC(=O)C1C=C2c3cccc4[nH]cc(c34)CC2N(C)C1 (configuration not stated) | -7% | ? | -16% | 0% | -17% | -8%
CN(C(=O)CSc1nc2ccc(NC(=O)COc3ccc(Cl)cc3)cc2s1)c1ccccc1 | 4% | . | -2% | 7% | -27% | ?
